The source made the active and inactive calls. No rule for the calls is given here.

The text below walks through data of PubChem BioAssay AID1211 (NMMLSC, 2008).

For this test, the target named is Estrogen receptor (Homo sapiens) (UniProt P03372). Kind of test: displacement of fluorescent estrogen from ERalpha – cell-based, Cos7 ERalpha-GFP, flow cytometry, primary screen (AID 1211).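 Also: 0% = DMSO vehicle wells and 100% = no E2-Alexa633 signal left.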 The following applies: fluorescent ligand competition, stronger effect = higher value.
Chain of Estrogen receptor (Homo sapiens) (P03372 whole entry, looked up): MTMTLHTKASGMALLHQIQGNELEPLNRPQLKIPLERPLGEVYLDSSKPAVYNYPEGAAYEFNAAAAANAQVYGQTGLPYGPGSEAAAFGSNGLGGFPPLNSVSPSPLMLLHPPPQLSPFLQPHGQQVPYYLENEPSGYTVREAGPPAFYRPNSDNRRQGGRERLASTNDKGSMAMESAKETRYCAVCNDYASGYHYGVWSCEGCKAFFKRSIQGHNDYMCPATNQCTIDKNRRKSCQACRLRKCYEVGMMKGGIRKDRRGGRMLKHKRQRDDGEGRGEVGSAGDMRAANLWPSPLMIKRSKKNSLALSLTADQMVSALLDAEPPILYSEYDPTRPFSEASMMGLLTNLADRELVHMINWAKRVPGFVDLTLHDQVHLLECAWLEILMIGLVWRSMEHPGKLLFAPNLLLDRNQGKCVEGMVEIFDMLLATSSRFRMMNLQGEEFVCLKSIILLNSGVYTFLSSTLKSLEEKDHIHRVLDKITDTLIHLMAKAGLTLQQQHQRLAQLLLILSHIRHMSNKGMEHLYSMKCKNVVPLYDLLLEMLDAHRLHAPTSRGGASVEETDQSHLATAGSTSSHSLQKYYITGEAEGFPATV

`C=C(C)CNC(=S)NNC(=O)CCn1c2cc(Cl)ccc2c2ccc(Cl)cc21`: the inhibition of ligand binding was 60% (inactive) (at 10 µM) and 15% (binding inhibition, at 0.1 µM).
Consider `O=C1NC(c2ccc(Br)cc2)Nc2sc3c(c21)CCC3` (configuration not stated), for which the inhibition of ligand binding is, setting by setting: (at 10 µM) 29% (active); (binding inhibition, at 0.1 µM) 69%.
On the same counts, the results for `N#CC1=C(N)OC2=C(CCC/C2=C/c2ccoc2)C1c1ccoc1` (configuration not stated) are 56% (inactive) and 40%.
On the same counts, the results for `N=c1c(C(=O)NCc2ccc(F)cc2)cc2c(=O)n3ccccc3nc2n1Cc1cccnc1` are 44% (inactive) and 26%.
On the same counts, the results for `O=C(CSc1nnc(Nc2ccccc2F)s1)NCc1ccco1` are 3% (inactive) and 3%.
As for `CCCc1nnc2n1N=C(c1ccc(-c3cc(Cl)ccc3Cl)o1)CS2`, the inhibition of ligand binding by setting is: (at 10 µM) 47% (inactive); (binding inhibition, at 0.1 µM) 27%.
On the same counts, the results for `O=C(NCCN1CCOCC1)c1cnn2c(-c3ccccc3)cc(-c3ccccc3)nc12` are 0% (inactive) and 8%.
On the same counts, the results for `O=C(O)C1Nc2c(O)cc(Cl)c([N+](=O)[O-])c2C2C=CCC12` (configuration not stated) are 50% (inactive) and 20%.
In the case of `CCc1cccc2c(C(=O)Cn3nnc(-c4ccc(OC)c(OC)c4)n3)c[nH]c12`, the inhibition of ligand binding (at 10 µM) was 10% (inactive) and the inhibition of ligand binding (binding inhibition, at 0.1 µM) is 24%.
On the same counts, the results for `COc1cccc2c1NC(C(=O)O)C1CC=CC21` (configuration not stated) are 38% (inactive) and 9%.
On the same counts, the results for `N#CC(C(=O)Nc1ccc(Cl)cc1)=C1Nc2ccccc2N1` are 48% (inactive) and 21%.
On the same counts, the results for `O=C(Oc1ccc2c(c1)OCO2)c1cc2c(s1)CCC2` are 32% (inactive) and 27%.
With `CC(C)C1Nc2c(O)cc(Cl)c([N+](=O)[O-])c2C2C=CCC21` (configuration not stated), the inhibition of ligand binding (at 10 µM) is 40% (inactive) and the inhibition of ligand binding (binding inhibition, at 0.1 µM) came out at 16%.
On the same counts, the results for `Cc1ccc2[nH]c(=O)c(-c3nc4ccccn4c3NCc3ccco3)cc2c1` are 23% (inactive) and 16%.
On the same counts, the results for `CC(C)c1ccc2c(c1)[C@H]1OCC[C@H]1[C@@H](c1cccs1)N2` are 0% (inactive) and 20%.
For `CC1CCN(S(=O)(=O)c2ccc(NC(=O)Cc3cccs3)cc2)CC1`, the inhibition of ligand binding by setting is: (at 10 µM) 62% (inactive); (binding inhibition, at 0.1 µM) 56%.
On the same counts, the results for `Cc1nn(-c2ccccc2)c(C)c1NC(=O)Cc1cccs1` are 11% (inactive) and 35%.
On the same counts, the results for `CCc1ccc(Nc2nc(N)nc(CSc3nnnn3-c3ccccc3)n2)cc1` are 49% (inactive) and 16%.
Regarding `COC(=O)C1=C(O)/C(=C\c2ccc(CNC(=O)C(=O)Nc3ccc(C)c(C)c3)o2)N=C1C`, the inhibition of ligand binding was 32% (inactive) (at 10 µM) and 31% (binding inhibition, at 0.1 µM).
On the same counts, the results for `Cc1nn2cc(-c3ccc(N)cc3)nc2s1` are 28% (inactive) and 53%.
On the same counts, the results for `CCC(=O)Nc1ccc(C(=O)Cn2nc(C(=O)O)c3ccccc3c2=O)cc1` are 50% (inactive) and 30%.
